We go through 35 compounds from PubChem BioAssay (NCATS).

Several values for one entry are separate records, joined by “and”; a condition that tells them apart may be missing. Equal entries are not always repeated. Results filed as inconclusive are left out. Activity calls are given as the source filed them. Unless noted, calls come from the whole dose curve.

Bile acid receptor (Homo sapiens), sequence (Q96RI1 whole entry, looked up): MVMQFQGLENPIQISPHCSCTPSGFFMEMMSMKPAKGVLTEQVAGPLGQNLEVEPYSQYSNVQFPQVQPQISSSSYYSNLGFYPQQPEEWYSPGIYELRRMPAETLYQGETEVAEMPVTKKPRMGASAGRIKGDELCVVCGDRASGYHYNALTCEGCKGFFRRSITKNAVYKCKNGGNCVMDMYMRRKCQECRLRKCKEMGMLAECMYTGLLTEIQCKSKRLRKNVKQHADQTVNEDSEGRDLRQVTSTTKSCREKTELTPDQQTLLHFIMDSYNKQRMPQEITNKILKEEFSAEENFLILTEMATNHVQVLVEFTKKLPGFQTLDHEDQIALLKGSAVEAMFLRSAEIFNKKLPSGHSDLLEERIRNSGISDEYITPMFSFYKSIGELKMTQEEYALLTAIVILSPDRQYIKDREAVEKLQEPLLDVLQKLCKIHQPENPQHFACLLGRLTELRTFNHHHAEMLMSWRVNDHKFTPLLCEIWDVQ
Glucocorticoid receptor (Homo sapiens), sequence (P04150 whole entry, looked up): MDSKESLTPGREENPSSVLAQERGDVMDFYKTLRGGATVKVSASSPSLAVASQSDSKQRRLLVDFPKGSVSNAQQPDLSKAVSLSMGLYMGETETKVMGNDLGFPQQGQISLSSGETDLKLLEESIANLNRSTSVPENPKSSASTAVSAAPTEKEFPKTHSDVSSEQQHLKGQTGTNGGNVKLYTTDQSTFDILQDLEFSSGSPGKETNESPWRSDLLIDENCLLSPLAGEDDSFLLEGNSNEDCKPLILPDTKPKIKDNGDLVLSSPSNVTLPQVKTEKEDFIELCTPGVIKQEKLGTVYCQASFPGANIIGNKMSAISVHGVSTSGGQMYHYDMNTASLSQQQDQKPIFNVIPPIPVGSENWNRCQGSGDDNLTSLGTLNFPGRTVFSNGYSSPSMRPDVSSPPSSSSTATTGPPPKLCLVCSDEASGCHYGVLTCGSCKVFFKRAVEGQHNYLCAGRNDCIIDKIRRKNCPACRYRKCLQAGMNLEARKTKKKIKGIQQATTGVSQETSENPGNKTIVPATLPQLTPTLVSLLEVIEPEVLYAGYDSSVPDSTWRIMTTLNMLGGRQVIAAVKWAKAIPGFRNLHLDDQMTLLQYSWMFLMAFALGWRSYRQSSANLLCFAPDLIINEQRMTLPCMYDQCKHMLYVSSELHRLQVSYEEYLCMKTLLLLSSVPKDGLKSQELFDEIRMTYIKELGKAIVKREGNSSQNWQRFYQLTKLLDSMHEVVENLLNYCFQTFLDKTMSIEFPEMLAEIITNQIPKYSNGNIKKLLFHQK
Peroxisome proliferator-activated receptor gamma (Homo sapiens), sequence (P37231 whole entry, looked up): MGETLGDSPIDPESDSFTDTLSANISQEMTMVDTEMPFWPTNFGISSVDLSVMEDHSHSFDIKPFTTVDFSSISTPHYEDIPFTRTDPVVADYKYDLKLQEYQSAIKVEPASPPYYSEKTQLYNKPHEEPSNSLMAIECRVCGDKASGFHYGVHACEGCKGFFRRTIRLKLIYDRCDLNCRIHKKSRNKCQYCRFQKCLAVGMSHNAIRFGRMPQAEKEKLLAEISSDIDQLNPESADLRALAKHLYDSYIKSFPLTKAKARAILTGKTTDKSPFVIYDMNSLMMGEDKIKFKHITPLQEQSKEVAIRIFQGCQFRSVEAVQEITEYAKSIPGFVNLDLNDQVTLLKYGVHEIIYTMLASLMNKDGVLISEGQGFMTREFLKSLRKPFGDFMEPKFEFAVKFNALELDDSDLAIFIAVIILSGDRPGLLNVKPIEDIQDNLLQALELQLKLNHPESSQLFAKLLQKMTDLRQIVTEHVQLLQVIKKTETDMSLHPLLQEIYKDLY

One test concerns the target Bile acid receptor (Homo sapiens) (UniProt Q96RI1). The experiment in a line: qHTS assay for small molecule agonists of farnesoid X receptor signaling (AID 588527).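 Note: 0% = vehicle basal and 100% = reference agonist.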 Conditions: HEK293T FXR-UAS-bla, beta-lactamase ratio, 16 h; stronger effect = higher value. The procedure, abridged: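 Read-out: beta-lactamase reporter fluorescence with CCF4 substrate in GeneBLAzer FXR-UAS-bla HEK293T cells, after 16 h compound exposure at 37 C. Response scaled between DMSO basal (0%) and chenodeoxycholic acid at 100 uM (100%).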
In the case of `CCOc1ccccc1C(N)=O`, the activation was -0.664% (inactive).

For the compound `CCN(CC)CCOc1ccc(/C(=C(\Cl)c2ccccc2)c2ccccc2)cc1`, the activation is 1.52% (inactive).

Turning to `CN(C)C(=S)SC(=S)N(C)C`, the activation is 1.4% (inactive).

With `O=C(OCc1ccccc1)c1ccc(O)cc1`, the activation was 1.11% (inactive).

As to `CCOP(=S)(OCC)O/N=C(\C#N)c1ccccc1`, the activation is 8.69% (inactive).

In the case of `CC/C(=C(/CC)c1ccc(O)cc1)c1ccc(O)cc1`, the activation was 2% (inactive) and 5.54% (inactive).

For the compound `O=C(Nc1ccc(Cl)cc1)Nc1ccc(Cl)c(Cl)c1`, the activation is 1.41% (inactive).

Take `Cc1cc(C(C)(C)C)c(O)c(C(C)(C)C)c1`: the activation was 9.91% (inactive) and 2.64% (inactive).

With `CN(C)c1ccc(C(=C2C=CC(=[N+](C)C)C=C2)c2ccc(N(C)C)cc2)cc1`, the activation is -3.58% (inactive) and -3.47% (inactive).

As for `O=C1C(c2[nH]c3ccccc3c2O)=Nc2ccccc21`, the activation is 0.121% (inactive).

Turning to `Oc1ccc(Cl)cc1Cc1cc(Cl)ccc1O`, the activation was 1.29% (inactive).

For the compound `CCOc1ccc(NC(C)=O)cc1`, the activation is 0.406% (inactive) and 4.82% (inactive).

Take `O=c1ccc2ccccc2o1`: the activation is 2.18% (inactive) and -1.67% (inactive).

Take `O=C1c2cccc(O)c2C(=O)c2c(O)cccc21`: the activation is -5% (inactive).

As for `Cn1cnc2c1c(=O)[nH]c(=O)n2C`, the activation is 0.0385% (inactive).

As to `c1ccc2[nH]c(-c3cscn3)nc2c1`, the activation was -0.341% (inactive) and 3.24% (inactive).

With `Cc1ccc(O)cc1`, the activation was -0.678% (inactive).

On to `CCN(CC)C(=O)c1cccc(C)c1`, for which the activation was 0.006% (inactive) and -2.52% (inactive).

As for `C[C@@H]1C[C@@H]([C@H](O)CC2CC(=O)NC(=O)C2)C(=O)[C@@H](C)C1`, the activation was 0.176% (inactive) and -1.82% (inactive) and 1.78% (inactive).

In the case of `Cc1c(N(C)C)c(=O)n(-c2ccccc2)n1C`, the activation is -2.31% (inactive).

Take `COc1ccc2cc3[n+](cc2c1OC)CCc1cc2c(cc1-3)OCO2`: the activation was -1.09% (inactive).

For the compound `Oc1c(Cl)cc(Cl)cc1Sc1cc(Cl)cc(Cl)c1O`, the activation is -0.242% (inactive).

In the case of `CC(O)COc1ccccc1` (centres undefined), the activation is -2.72% (inactive).

On to `NS(=O)(=O)c1cc2c(cc1Cl)NCNS2(=O)=O`, for which the activation is -0.539% (inactive) and 0.498% (inactive).

For `O=C(NC(=O)c1c(F)cccc1F)Nc1cc(Cl)c(OC(F)(F)C(F)C(F)(F)F)cc1Cl` (centres undefined), the activation is -0.875% (inactive).

The target in another test is Glucocorticoid receptor (Homo sapiens) (UniProt P04150). The experiment in a line: qHTS assay for small molecule agonists of glucocorticoid receptor signaling (AID 588532; active = well fitted curve in the direction sought with a large enough effect in the signal ratio, with a control signal flat; the % refers to the signal ratio;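 note: 100% = dexamethasone at 0.1 µM and 0% = DMSO only wells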). The note with it: HeLa MMTV-bla, beta-lactamase ratio, agonist, 18 h; stronger effect = higher value; percent of dexamethasone control, DMSO zero. Put shortly:
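MMTV-bla HeLa, beta-lactamase reporter; medium with 1% charcoal/dextran-stripped FBS; cpds up to 92 uM, 18 h, 37 C; CCF4 readout 460/530 nm; Hill fit → EC50, efficacy vs 0.1 uM dexamethasone = 100%.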
(qHTS replaces the single test concentration by a dilution series.)
Turning to `CCOP(=S)(OCC)O/N=C(\C#N)c1ccccc1`, the activation was -3.68% (inactive).

As for `O=C(CCl)c1ccc(Cl)cc1Cl`, the activation was -10.9% (inactive).

With `O=C(NC(=O)c1c(F)cccc1F)Nc1cc(Cl)c(OC(F)(F)C(F)C(F)(F)F)cc1Cl` (centres undefined), the activation was 15.8% (inactive).

The target in another test is Peroxisome proliferator-activated receptor delta (Homo sapiens) (UniProt Q03181). The experiment in a line: qHTS assay for small molecule agonists of peroxisome proliferator-activated receptor delta signaling (AID 588534).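 Note: 0% = DMSO basal wells and 100% = positive control agonist at 10 µM.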 The note with it: HEK293T PPARdelta-UAS-bla, beta-lactamase ratio, 18 h; series mostly up to 76.7 µM; activation: at the top concentration. The procedure, abridged: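 Agonist-mode beta-lactamase reporter readout (CCF4 dye, 2 h at RT) after 18 h at 37 °C exposure to a titration; Hill-equation fitting gave EC50 and maximal response.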
Peroxisome proliferator-activated receptor delta (Homo sapiens), sequence (Q03181 whole entry, looked up): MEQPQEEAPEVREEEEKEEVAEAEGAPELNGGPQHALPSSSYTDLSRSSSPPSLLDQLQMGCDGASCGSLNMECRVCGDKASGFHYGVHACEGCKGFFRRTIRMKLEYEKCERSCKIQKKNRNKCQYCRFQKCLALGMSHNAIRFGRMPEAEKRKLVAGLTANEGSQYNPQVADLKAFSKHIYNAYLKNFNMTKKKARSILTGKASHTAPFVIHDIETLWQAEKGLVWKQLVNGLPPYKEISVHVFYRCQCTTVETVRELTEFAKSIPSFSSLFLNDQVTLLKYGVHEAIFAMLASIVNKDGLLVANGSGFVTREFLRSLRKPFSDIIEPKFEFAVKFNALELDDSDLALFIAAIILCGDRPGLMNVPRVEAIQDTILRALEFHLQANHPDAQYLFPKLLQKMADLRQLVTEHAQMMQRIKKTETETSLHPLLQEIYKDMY
In the case of `C=C[C@@]1(C)CC(=O)[C@]2(O)[C@@]3(C)[C@@H](O)CCC(C)(C)[C@@H]3[C@H](O)[C@H](OC(C)=O)[C@@]2(C)O1`, the “activation” value was 1.54% (inactive).

Turning to `CCOP(=S)(OCC)O/N=C(\C#N)c1ccccc1`, the “activation” value was 13.8% (inactive).

Turning to `COP(=S)(OC)Oc1ccc(Sc2ccc(OP(=S)(OC)OC)cc2)cc1`, the “activation” value is -5.06% (inactive).

For the compound `Cc1cc(C(C)(C)C)c(O)c(C(C)(C)C)c1`, the outcome was inactive.

As to `CCCCC(CC)COC(=O)C(C#N)=C(c1ccccc1)c1ccccc1` (centres undefined), the “activation” value was 3.81% (inactive).

For `Cc1ccc(O)cc1`, the “activation” value was -2.24% (inactive).

As to `CCCCCC(N)=O`, the “activation” value is 5.04% (inactive).

Take `Nc1ccc(S(=O)(=O)Nc2nccs2)cc1`: the “activation” value was -2.34% (inactive).

In the case of `CC(O)COc1ccccc1` (centres undefined), the “activation” value was 1.3% (inactive).

In the case of `NS(=O)(=O)c1cc(C(=O)O)c(NCc2ccco2)cc1Cl`, the result was inactive.

`CCCCCCCC/C=C\CCCCCCCCN`: the “activation” value was -5.04% (inactive).

Regarding `Nc1ccc(N=Nc2ccccc2)c(N)n1`, the outcome was inactive.

Tested on in the next test: not listed separately
The test is described as follows: qHTS assay for small molecule antagonists of peroxisome proliferator-activated receptor delta signaling (AID 588535; active = well fitted inhibition curve with a large enough effect in the signal ratio, with a control signal flat, not every such curve was filed as active; the % refers to the signal ratio; note: potency is the fitted concentration of half-maximal effect;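 for max response: cells co-treated with a PPAR-delta agonist as stimulator during compound exposure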). Conditions: HEK293T PPARd-UAS-bla, beta-lactamase FRET ratio, 18 h; 460 nm channel. Put shortly:
(§1)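 Inhibition of PPAR-delta response element-driven beta-lactamase expression is measured in HEK293T cells exposed to a compound titration series for 18 hrs at 37 C. Half-maximal inhibition comes from Hill equation fitting.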
As for `CCC(=O)O[C@H]1CC[C@H]2[C@@H]3CCC4=CC(=O)CC[C@]4(C)[C@H]3CC[C@]12C`, the max response is -14.3%.

For `COP(=S)(OC)Oc1ccc(Sc2ccc(OP(=S)(OC)OC)cc2)cc1`, the max response was -0.163%.

On to `C[C@@H]1C[C@@H]([C@H](O)CC2CC(=O)NC(=O)C2)C(=O)[C@@H](C)C1`, for which the max response was -115% and -59.6%.

The next test has as its target Peroxisome proliferator-activated receptor delta (Homo sapiens) (UniProt Q03181). Described as above. The note with it: HEK293T PPARd-UAS-bla, beta-lactamase FRET ratio, 18 h; series mostly up to 76.7 µM; activity change, negative = inhibition: at the top concentration. The procedure, abridged:
as §1
Regarding `CCC(=O)O[C@H]1CC[C@H]2[C@@H]3CCC4=CC(=O)CC[C@]4(C)[C@H]3CC[C@]12C`, the “activity change, negative = inhibition” value was -0.261% (inactive).

Consider `COP(=S)(OC)Oc1ccc(Sc2ccc(OP(=S)(OC)OC)cc2)cc1`, for which the “activity change, negative = inhibition” value is -1.12% (inactive).

As for `C[C@@H]1C[C@@H]([C@H](O)CC2CC(=O)NC(=O)C2)C(=O)[C@@H](C)C1`, the Potency was 316 nM (active) and 199 nM (active).

A further test addresses Peroxisome proliferator-activated receptor gamma (Homo sapiens) (UniProt P37231). The test is described as follows: qHTS assay for small molecule agonists of peroxisome proliferator-activated receptor gamma signaling (AID 588536; active = well fitted curve in the direction sought with a large enough effect in the signal ratio, with a control signal flat, not every such curve was filed as active; the % refers to the signal ratio;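 note: 0% = DMSO basal wells and 100% = rosiglitazone at 2 µM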). Conditions: HEK293 PPARg-UAS-bla, beta-lactamase ratio, 16 h, percent of rosiglitazone response, DMSO as zero; series mostly up to 76.7 µM; activation: at the top concentration. The procedure, abridged:
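Beta-lactamase reporter read-out: CCF4 fluorescence (ex 405, em 460/530 nm) after 2 h at RT. HEK293 GeneBLAzer cells were treated for 16 h at 37 C. Hill fits gave EC50 and efficacy versus 2 uM rosiglitazone (100%) and DMSO (0%).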
For `COP(=S)(OC)Oc1ccc(Sc2ccc(OP(=S)(OC)OC)cc2)cc1`, the “activation” value is -9.38% (inactive).

With `C[C@@H]1C[C@@H]([C@H](O)CC2CC(=O)NC(=O)C2)C(=O)[C@@H](C)C1`, the outcome was inactive.

In the case of `O=C(NC(=O)c1c(F)cccc1F)Nc1cc(Cl)c(OC(F)(F)C(F)C(F)(F)F)cc1Cl` (centres undefined), the “activation” value was 0.911% (inactive).
